tested on: Community 10; assay: relative growth (AUC of 72 h growth curve relative to DMSO control, dAUC) (ratio); higher = more growth (less inhibition), active = hit call of the paper; conditions: 20 µM;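 active = growth AUC significantly below the DMSO wells by Dunnett test; inactive = the rest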
Procedure: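 Environmental bacterial isolates (Iceland stream sediment and Silwood Park soil) and whole stream-sediment communities were grown in LB from a 1:100 dilution with each pesticide at 20 µM (1% DMSO). A600 was read hourly for 72 h and the area under a spline-fitted growth curve (AUC) was computed. dAUC is the mean AUC of 3 biological replicates divided by the mean AUC of the DMSO controls. Significance was tested by Dunnett's test against the DMSO control.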

`CCOC(=O)CC(SP(=S)(OC)OC)C(=O)OCC` (stereo not given) was tested. Which relative growth did it give?
Its relative growth is 0.992 (inactive).

`CN(C)C(CSS(=O)(=O)O)CSS(=O)(=O)O` was tested. Which relative growth did it give?
Its relative growth is 0.835 (inactive).

With `ClC1C(Cl)C(Cl)C(Cl)C(Cl)C1Cl` (stereo not given) as the compound, how does the relative growth read?
The relative growth was 0.844 (inactive).

`Cc1cc(C)nc(Nc2ccccc2)n1` was tested. Which relative growth did it give?
Its relative growth is 1.07 (inactive).

With `COc1cccc(C(=O)NN(C(=O)c2cc(C)cc(C)c2)C(C)(C)C)c1C` as the compound, how does the relative growth read?
Its relative growth is 0.786 (inactive).

For `CCc1cnc(C2=NC(C)(C(C)C)C(=O)N2)c(C(=O)O)c1` (stereo not given), which relative growth is on record?
The relative growth was 1.1 (inactive).

`CC(C)(C)[C@@H](O)[C@H](Oc1ccc(Cl)cc1)n1cncn1` was tested. Which relative growth did it give?
Its relative growth is 1.07 (inactive).

With `Oc1ccccc1-c1ccccc1` as the compound, how does the relative growth read?
Its relative growth is 0.954 (inactive).

With `CSc1nnc(C(C)(C)C)c(=O)n1N` as the compound, how does the relative growth read?
Its relative growth is 1.03 (inactive).

`CCCCOC(=O)[C@H](C)Oc1ccc(Oc2ccc(C#N)cc2F)cc1` was tested. Which relative growth did it give?
The relative growth was 0.88 (inactive).

For `O=C(NC(=O)c1c(F)cccc1F)Nc1ccc(OC(F)(F)C(F)OC(F)(F)F)c(Cl)c1` (stereo not given), which relative growth is on record?
The relative growth was 0.965 (inactive).

How did the relative growth turn out when `O=C(O)COc1ccc(Cl)cc1Cl` was run?
The relative growth was 0.98 (inactive).

With `CNC(=O)Oc1cccc2ccccc12` as the compound, how does the relative growth read?
The relative growth was 0.847 (inactive).

How did the relative growth turn out when `CCN(CC)c1nc(C)cc(OP(=S)(OC)OC)n1` was run?
The relative growth was 0.843 (inactive).

Which relative growth does the source give for `Cc1cc(C(F)(C(F)(F)F)C(F)(F)F)ccc1NC(=O)c1cccc(I)c1C(=O)NC(C)(C)CS(C)(=O)=O` here?
The relative growth was 1.21 (inactive).

How did the relative growth turn out when `CSc1nc(NC(C)C)nc(NC(C)C)n1` was run?
Its relative growth is 0.857 (inactive).

With `COCC(=O)N(c1c(C)cccc1C)C(C)C(=O)OC` (stereo not given) as the compound, how does the relative growth read?
Its relative growth is 1.06 (inactive).

How did the relative growth turn out when `COc1ncc(F)c2nc(S(=O)(=O)Nc3c(F)cccc3F)nn12` was run?
The relative growth was 1.04 (inactive).

How did the relative growth turn out when `CCNC(=O)NC(=O)/C(C#N)=N/OC` was run?
The relative growth was 1.03 (inactive).

With `COP(N)(=O)SC` (stereo not given) as the compound, how does the relative growth read?
Its relative growth is 0.803 (inactive).

How did the relative growth turn out when `CC(C)NC(=O)N1CC(=O)N(c2cc(Cl)cc(Cl)c2)C1=O` was run?
Its relative growth is 1.01 (inactive).

With `CO/N=C(/C(=O)OC)c1ccccc1CO/N=C(\C)c1cccc(C(F)(F)F)c1` as the compound, how does the relative growth read?
The relative growth was 0.708 (inactive).

How did the relative growth turn out when `CS(=O)(=O)c1ccc(C(=O)C2C(=O)CCCC2=O)c([N+](=O)[O-])c1` was run?
Its relative growth is 1.02 (inactive).

With `COP(=S)(OC)SCN1C(=O)c2ccccc2C1=O` as the compound, how does the relative growth read?
The relative growth was 1 (inactive).

With `O=C(O)CNCP(=O)(O)O` as the compound, how does the relative growth read?
Its relative growth is 0.952 (inactive).

`CC(C)(C)c1ccc(CSc2cnn(C(C)(C)C)c(=O)c2Cl)cc1` was tested. Which relative growth did it give?
Its relative growth is 0.941 (inactive).

With `CS(=O)(=O)NC(=O)c1cc(Oc2ccc(C(F)(F)F)cc2Cl)ccc1[N+](=O)[O-]` as the compound, how does the relative growth read?
Its relative growth is 1.09 (inactive).

How did the relative growth turn out when `CC1COC(Cn2cncn2)(c2ccc(Oc3ccc(Cl)cc3)cc2Cl)O1` (stereo not given) was run?
The relative growth was 0.896 (inactive).

Which relative growth does the source give for `COC(=O)c1ccccc1S(=O)(=O)NC(=O)Nc1nc(C)nc(OC)n1` here?
The relative growth was 1.23 (inactive).

Which relative growth does the source give for `CC1(C)C(C=C(Cl)Cl)C1C(=O)OC(C#N)c1cccc(Oc2ccccc2)c1` (stereo not given) here?
Its relative growth is 1.21 (inactive).

How did the relative growth turn out when `CON(C)C(=O)Nc1ccc(Cl)c(Cl)c1` was run?
The relative growth was 1.03 (inactive).

For `COC(=O)Nc1nc2ccccc2[nH]1`, which relative growth is on record?
Its relative growth is 0.869 (inactive).

How did the relative growth turn out when `CC(C)N1C(=O)N(c2ccccc2)CS/C1=N\C(C)(C)C` was run?
The relative growth was 0.858 (inactive).

For `CCCN(CCC)C(=O)SCc1ccccc1`, which relative growth is on record?
Its relative growth is 0.888 (inactive).

With `C#CCN1C(=O)COc2cc(F)c(N3C(=O)C4=C(CCCC4)C3=O)cc21` as the compound, how does the relative growth read?
The relative growth was 0.871 (inactive).

`COc1ccc(-c2ccccc2)cc1NNC(=O)OC(C)C` was tested. Which relative growth did it give?
The relative growth was 0.782 (inactive).

For `COc1cc(OC)nc(NC(=O)NS(=O)(=O)c2ncccc2C(=O)N(C)C)n1`, which relative growth is on record?
Its relative growth is 1.11 (inactive).

Which relative growth does the source give for `CC(C)N(C)S(=O)(=O)NC(=O)c1cc(-n2c(=O)cc(C(F)(F)F)n(C)c2=O)c(F)cc1Cl` here?
Its relative growth is 0.909 (inactive).

`N#C/N=C1\SCCN1Cc1ccc(Cl)nc1` was tested. Which relative growth did it give?
The relative growth was 1.02 (inactive).

Which relative growth does the source give for `COP(=O)(OC)OC=C(Cl)Cl` here?
Its relative growth is 1.04 (inactive).
